Our source for the Potency values is PubChem BioAssay AID720540 (National Center for Advancing Translational Sciences (NCATS), 2013).

Structures are written as SMILES. Among all 1,300 compounds or so, about 460 (35%) were called active. Another 39% or so got no clear call; they are omitted. Calls come from the whole dose curve; as a rule, active = well fitted inhibition curve with a large enough effect; inconclusive = small, poorly fitted or top-dose-only effect; inactive = flat fitted curve, though single readings scatter. This is one part of the list.
Potency is the fitted concentration of half-maximal effect.

Protein phosphatase EYA2 (Homo sapiens), sequence (O00167 whole entry, looked up): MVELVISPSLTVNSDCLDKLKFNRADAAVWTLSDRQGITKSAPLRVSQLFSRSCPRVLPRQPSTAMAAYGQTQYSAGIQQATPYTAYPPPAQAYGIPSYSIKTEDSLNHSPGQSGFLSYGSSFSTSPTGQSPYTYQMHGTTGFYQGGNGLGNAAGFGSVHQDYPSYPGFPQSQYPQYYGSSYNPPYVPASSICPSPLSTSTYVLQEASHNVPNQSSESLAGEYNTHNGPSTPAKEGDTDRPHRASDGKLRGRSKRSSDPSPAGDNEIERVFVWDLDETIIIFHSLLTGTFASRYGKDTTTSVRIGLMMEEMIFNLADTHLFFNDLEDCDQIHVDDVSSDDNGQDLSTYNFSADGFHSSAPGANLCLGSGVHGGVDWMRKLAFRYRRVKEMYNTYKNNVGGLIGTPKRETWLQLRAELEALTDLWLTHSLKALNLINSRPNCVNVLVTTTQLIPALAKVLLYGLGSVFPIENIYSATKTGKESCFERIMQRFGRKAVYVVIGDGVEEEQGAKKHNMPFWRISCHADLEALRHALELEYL

For the assay, the target named is Protein phosphatase EYA2 (Homo sapiens) (UniProt O00167). The assay is described as follows: qHTS for Inhibitors of the Phosphatase Activity of Eya2: Confirmatory Assay for Cherry-picked Compounds. Note: nearly all actives have a fitted effect of over 65% in size. The settings on record: purified EYA2 phosphatase activity, qHTS confirmation; series mostly up to 46.1 µM. The essentials:
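Eya2 (0.2 uM working solution) preincubated 10 min at room temperature with compound in pH 7.5 HEPES buffer with MgCl2, BSA, DTT. OMFP added (50 uM working solution), 10 min more; fluorescence 485/525 nm, normalized to EGTA and DMSO.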
In general terms: qHTS replaces the single test concentration by a dilution series.
For the molecule `COc1ccc2nc(NC(=S)NC(=O)c3ccco3)sc2c1`, the Potency entry is “inactive”.
As to `N#Cc1c(N)n(-c2cccc(C(=O)O)c2)c2nc3ccccc3nc12`, the Potency was 16.9 µM (active).
In the case of `COc1ccc(F)cc1-c1cc(NC=O)c2ncc(-c3cccc(C(F)(F)F)c3)n2c1`, the Potency entry is “inactive”.
Regarding `CC(C)Nc1nnc(SCC(=O)Nc2ccc3c(c2)C(=O)c2ccccc2C3=O)s1`, the Potency was 6.75 µM (active).
Consider `O=c1cc2oc3cc(O)c(O)cc3c(-c3ccccc3[N+](=O)[O-])c-2cc1O`, for which the Potency was 16.9 µM (active).
Consider `O=[N+]([O-])c1ccccc1Nc1nc(-c2cccnc2)cs1`, for which the Potency was 15.1 µM (active).
`O=c1oc(-c2ccco2)nc2ccccc12`: the Potency was 19 µM (active).
Consider `Cc1cc(/C=C2\C=Cc3ccccc32)ccc1N(C)C`, for which the Potency is 7.57 µM (active).
For `O=S(=O)(c1ccccc1)[C@@]1(c2ccccc2)C[C@@H]2ON=C(c3cccc(-c4ccccc4)c3)[C@@H]2C1` the value was “inactive”; for `CN(C)c1ccc(/C=C2\c3ccccc3-c3ccc(N(C)C)cc32)cc1`, 5.36 µM (active).
On to `COc1ccc(N(CC(=O)Nc2nc3ccc(C)cc3s2)S(=O)(=O)c2c(C)nn(C)c2C)cc1`, for which the Potency result is “inactive”.
`CN(C)c1ccc(NC(=O)CC(NCc2ccccn2)C(=O)O)cc1` (stereo unspecified): the Potency was 0.849 µM (active).
On to `O=C(N[C@@H]1CC[C@H](CCn2cc(-c3ccccn3)nn2)O[C@@H]1CO)c1ccncc1`, for which the Potency is 19 µM (active).
Turning to `CC1=C/C(=C\c2ccc(N(C)C)cc2)c2ccccc21`, the Potency is 7.57 µM (active).
Consider `CC(=O)Nc1ccc(OC(=O)c2cc3cc(Br)ccc3oc2=O)cc1`, for which the Potency is 7.57 µM (active).
Regarding `CN(C)c1ccc(/C=C2\C=Cc3ccccc32)cc1N`, the Potency is 15.1 µM (active).
With `CS(=O)(=O)c1ccc(-c2nnc(NC(=O)C3=COCCO3)o2)cc1`, the Potency result was “inactive”.
With `COC(=O)c1sc2cc(C(F)(F)F)cnc2c1-c1cccnc1`, the Potency result was “inactive”.
As for `COc1cc(NC(=O)c2cccs2)c(OC)cc1NC(=O)CCC(=O)Nc1ccc2ncccc2c1`, the Potency is 1.69 µM (active).
Consider `COc1cc2c(cc1OC)C(c1ccc([N+](=O)[O-])cc1)NCC2` (stereo unspecified), for which the Potency result is “inactive”.
To `CC(=O)NC(c1ccc(Cl)cc1)c1ccc2cccnc2c1O` (stereo unspecified) belongs 2.13 µM (active); to `CSc1ccc(CNc2ncc(-c3cccc([N+](=O)[O-])c3)n2C)cc1`, 19 µM (active).
Take `CN1C(=O)NC(c2ccccc2)(C(F)(F)F)S/C1=C(/C#N)c1nnc(N2CCOCC2)n1-c1ccccc1` (stereo unspecified): the Potency entry was “inactive”.
For `COc1ccccc1Nc1nc(-c2ccc3c(c2)NC(=O)CO3)cs1`, the Potency result was “inactive”.
Turning to `NC(=O)c1nc(C(=O)N2CCCCC2)c2ccccc2n1`, the Potency entry was “inactive”.
Regarding `O=C(O)C(Cc1ccccc1)N1C(=O)/C(=C/C=C/c2ccco2)SC1=S` (stereo unspecified), the Potency is 6.75 µM (active).
As for `Cc1cccc(C)c1Nc1c(-c2ccccn2)nc2ccccn12`, the Potency is 7.57 µM (active).
As to `O=C(Nc1ncc(Cc2ccccc2Cl)s1)c1ccc(-c2cccc([N+](=O)[O-])c2)o1`, the Potency entry was “inactive”.
For `COc1cc(N(C)C)c(OC)cc1/C=C1\C=Cc2ccccc21`, the Potency is 5.36 µM (active).
For `COc1ccc(C(CCNCc2ccc(N(C)C)cc2)C(C)C)cc1` (stereo unspecified), the Potency was 8.49 µM (active).
To `Cc1nc([N+](=O)[O-])cn1CC(O)c1ccc2c(c1)OCO2` (stereo unspecified) belongs “inactive”; to `CCOCCCNC(=O)c1cc2sc(Cl)cc2n1CC`, “inactive”; to `O=C1/C(=C\c2cccc([N+](=O)[O-])c2O)SC(=S)N1Cc1ccccc1`, 6.75 µM (active).
Turning to `COc1cccc(/C=N/N2C(=O)CSC2=S)c1O`, the Potency is 0.478 µM (active).
To `Cc1cc(Br)c(NC(=O)c2ccccc2[N+](=O)[O-])cc1C` belongs “inactive”; to `COc1ccccc1OCc1ccc(C(=O)Nc2cc(OC)c(OC)c(OC)c2)o1`, “inactive”.
As for `COc1ccc(NC(=O)c2cc(-c3ccco3)nc3ccccc23)cn1`, the Potency result is “inactive”.
For the molecule `CC(SC1=NCCS1)C(=O)Nc1nnc(-c2ccc(Br)cc2)s1` (stereo unspecified), the Potency is 6.01 µM (active).
As to `Cc1c(CC(=O)N[C@@H](C)C(=O)O)c(=O)oc2cc3occ(-c4ccccc4)c3cc12`, the Potency was 8.49 µM (active).
Regarding `Cc1ccc(C(=O)Oc2ccc(N3C(=O)CCC3=O)c(C)c2)cc1`, the Potency was 2.69 µM (active).
Regarding `CCOC(=O)NNc1nncc2ccccc12`, the Potency result is “inactive”.
For `CCOC(=O)C1CCCN(C2=C(NS(=O)(=O)c3ccc(Br)cc3)C(=O)c3ccccc3C2=O)C1` (stereo unspecified), the Potency is 9.53 µM (active).
To `N#Cc1c2nc3ccccc3nc2n2cc(NC(=O)c3ccc(F)cc3)ccc12` belongs 4.26 µM (active); to `N#Cc1c(N)n(-c2ccc(C(=O)O)cc2)c2nc3ccccc3nc12`, 16.9 µM (active); to `O=C(SCc1c(O)c2ccccc2oc1=O)c1ccccc1`, “inactive”.
As for `O=C(Nc1ccc2nc(-c3ccco3)c(-c3ccco3)nc2c1)N1CCCC1`, the Potency was 7.57 µM (active).
Consider `O=C(Nc1nc(-c2ccco2)c(-c2ccco2)s1)C1CC(=O)N(c2ccc3c(c2)OCCO3)C1` (stereo unspecified), for which the Potency was 19 µM (active).
To `COc1ccc2ccccc2c1C=NN1CCCCC1` belongs 16.9 µM (active).
As to `Cc1csc(NC(=O)CSc2ccc(-c3ccccn3)nn2)n1`, the Potency is 4.26 µM (active).
With `O=C(Nc1nc2c(F)cc(F)cc2s1)c1ccc([N+](=O)[O-])o1`, the Potency entry was “inactive”.
Regarding `CN(CCCc1cnc[nH]1)C(=S)NCCCN(Cc1ccc(Cl)cc1)c1ccc(Br)cn1`, the Potency is 19 µM (active).
To `C[n+]1ccc(/C=C/c2cc[n+](C)c3ccccc23)c2ccccc21` belongs 9.53 µM (active).
Consider `O=C1C(NS(=O)(=O)c2cccs2)=C(N2CCN(Cc3ccccc3)CC2)C(=O)c2ccccc21`, for which the Potency was 13.5 µM (active).
In the case of `COc1cc(C(=O)Nc2scc(-c3ccc(Br)cc3)c2C(=O)O)cc(OC)c1OC`, the Potency was 19 µM (active).
On to `O=C(CSc1nc(-c2ccccc2)nc2c1Cc1ccccc1O2)Nc1ccc(C(=O)O)cc1`, for which the Potency was 7.57 µM (active).
For `O=C(Oc1ccc(C(=S)N2CCOCC2)cc1Br)c1ccccc1F` the value was 16.9 µM (active); for `O=C(O)CCCCCNS(=O)(=O)c1cccc2c1C(=O)c1ccccc1C2=O`, 6.01 µM (active); for `COc1cc(/C=C2\SC(=S)N(CCC(=O)Nc3cccc(O)c3)C2=O)cc(OC)c1OC`, “inactive”.
Take `CCSc1nnc(-c2ccc(S(=O)(=O)N3CCOCC3)cc2)n1C`: the Potency entry is “inactive”.
To `CN(C)c1ccc(/C=C2\C=Cc3cc(N)ccc32)cc1` belongs 8.49 µM (active).
Consider `CCc1c(C)nc(Nc2nc(C)c3ccc(OC)cc3n2)[nH]c1=O`, for which the Potency is 3.79 µM (active).
As to `Nc1ccc2c(c1Cl)C(=O)c1ccc(N)c(Cl)c1C2=O`, the Potency is 3.01 µM (active).
To `COc1cc(NC(=O)c2cccs2)c(OC)cc1NC(=O)Nc1ccc(F)cc1` belongs “inactive”; to `COCCN(Cc1cc2cc3c(cc2nc1Cl)OCO3)C(=O)Nc1ccc(OC)cc1`, “inactive”; to `CC1CN(C(=O)c2cc(S(=O)(=O)N(C)c3ccc(F)cc3)ccc2Cl)CC(C)O1` (stereo unspecified), “inactive”.
Consider `Cc1cc2oc(C(=O)N(Cc3ccc(N(C)C)cc3)CC3CCCO3)c(C)c2cc1C` (stereo unspecified), for which the Potency was 8.49 µM (active).
For `CC(Oc1ccc(F)cc1)C(=O)Nc1cc(S(=O)(=O)N2CCCCC2)ccc1N1CCN(C)CC1` (stereo unspecified) the value was “inactive”.
Consider `CCC(=O)Nc1nc2c(OC)ccc(OC)c2s1`, for which the Potency result was “inactive”.
Consider `CCSc1nc2ccccc2n1C(=O)c1ccc(S(=O)(=O)N2CCCCC2)cc1`, for which the Potency entry is “inactive”.
Take `Cc1ccc2cc(NC(=O)CC(CC(=O)O)c3ccccc3)ccc2n1` (stereo unspecified): the Potency is 19 µM (active).
Consider `CCn1c(C)cc(/C=C2/SC(=O)N(C(C)C(=O)OC)C2=O)c1C` (stereo unspecified), for which the Potency entry is “inactive”.
On to `CC(C)N=c1cc2n(-c3ccc(Cl)cc3)c3ccccc3nc-2cc1Nc1ccc(Cl)cc1`, for which the Potency is 1.9 µM (active).
As to `CCOC(=O)/C(C#N)=C/c1ccc(OC(=O)c2ccccn2)cc1`, the Potency was 8.49 µM (active).
Consider `Cc1ccccc1-c1cnc(C(O)c2c(C)cccc2C)[nH]1` (stereo unspecified), for which the Potency result was “inactive”.
To `CC(=O)Nc1cc(=O)c2cccnc2[nH]1` belongs 15.1 µM (active); to `O=C(COC(=O)c1cc(-c2cccnc2)nc2ccccc12)Nc1ccc(F)cc1F`, “inactive”.
For `COc1ccc(-c2ccc(SCc3cccnc3)nn2)cc1OC` the value was 16.9 µM (active).
Turning to `CCN(CC)C(=O)c1ccc(O)c(OC)c1`, the Potency entry is “inactive”.
On to `O=C(CCN1C(=O)/C(=C\C=C\c2ccccc2)SC1=S)Nc1ccc(C(=O)O)cc1`, for which the Potency entry is “inactive”.
Consider `COc1ccc(Nc2nc(N)nc(CSC(=S)N3CCCCC3)n2)cc1`, for which the Potency entry is “inactive”.
For `COc1ccc(CCn2c(=N)c(C(=O)NCc3ccco3)cc3c(=O)n4ccccc4nc32)cc1OC` the value was 15.1 µM (active).
To `Cc1ccc(C(=O)Oc2ccc(C(=O)COC(=O)c3cnccn3)cc2)cc1` belongs 0.478 µM (active).
Consider `CCOC(=O)c1[nH]c2ccc(C(=O)OC)cc2c1C(=O)OCC`, for which the Potency is 13.5 µM (active).
For `COc1ccc(N)cc1-n1c(C)ccc1C` the value was “inactive”; for `Cn1c2ccccc2c2nnc(SCC(=O)Nc3cccc(O)c3)nc21`, 13.5 µM (active).
To `Clc1cccc(-c2ccc(CNCc3ccccn3)o2)c1` belongs 19 µM (active); to `COc1ccc(N2CCN(C(=O)c3cc(-c4cc(OC)ccc4OC)nc4ccccc34)CC2)cc1`, 16.9 µM (active); to `C1=Cc2ccccc2/C1=C\c1cc[cH-]c1.[Fe+2].c1cc[cH-]c1`, 10.7 µM (active).
As to `COc1ccc(C(=O)Nc2ccc3nc(C)sc3c2)cc1S(=O)(=O)N1CCOCC1`, the Potency is 16.9 µM (active).
Consider `O=S(=O)(Nc1cccc2cccnc12)c1ccccc1Br`, for which the Potency was 16.9 µM (active).
As to `Cn1c(=O)n(Cc2ccc(F)cc2)c(=O)c2c1nc1n2CCN1Cc1ccco1`, the Potency is 16.9 µM (active).
Turning to `CCOC(=O)c1c(C)oc2c1c(C=NCc1ccccn1)c(O)c1ccccc12`, the Potency is 15.1 µM (active).
Take `C/C=C/c1ccc(OCCSc2nc(C)cc(=O)[nH]2)c(OC)c1`: the Potency was 13.5 µM (active).
Turning to `CC1=C(C(=O)N2CCOCC2)CC(CC(=O)NC(c2ccccc2)c2ccccc2)C(=O)N1Cc1ccc(C(C)(C)C)cc1` (stereo unspecified), the Potency result was “inactive”.
Regarding `CCCNC(=O)C1(C)CCN(Cc2cccc(OC(=O)c3ccccc3)c2)C1` (stereo unspecified), the Potency result was “inactive”.
For the molecule `Cc1c(CC(=O)NCCCC(=O)O)c(=O)oc2cc3occ(-c4ccccc4)c3cc12`, the Potency was 19 µM (active).
